Broadly, the inhibition is the change of the read-out against control, counted positive when it falls.

Results on 33 molecules are retold here after PubChem BioAssay.

Values without a mark were called inactive. Active and inactive are the calls of the source. Cut-off read from the data, not from the text of the source, unless noted: active = inhibition above about 44%; inactive = the rest.

A short description of test [1]: StAR promoter reporter inhibitors, counter-screen for LRH-1 inverse agonist project, cell-based, luminescence, high throughput (AID 651611; in the data active = inhibition above about 28%). Conditions: StAR promoter luciferase reporter counterscreen, at 3.6 µM, hits give high values. For orientation: A counterscreen serves to expose hits that act by an unwanted route or on another target.
Test [2] has as its target Nuclear receptor subfamily 5 group A member 2 (Homo sapiens) (UniProt O00482). The experiment in a line: LRH-1 (NR5A2) inverse agonists, retest, confirmation, cell-based, luminescence (AID 651613; in the data active = inhibition above about 42%;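 note: HEK293T cells co-transfected with LRH-1 and StAR promoter luciferase reporter; 0% = vehicle wells and 100% = parental cells lacking receptor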). Conditions: cell-based LRH-1 luciferase reporter, inverse agonism; at 3.6 µM; hits give high values. (In general: Reporter assays use an easily measured gene product as a stand-in for the process of interest.)

Test [3] deals with Steroidogenic factor 1 (Homo sapiens) (UniProt Q13285). Nature of the test: SF1 (NR5A1) inverse agonists, counter-screen for LRH-1 inverse agonist project, cell-based, luminescence, high throughput (AID 651614).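 Note: cells cotransfected with StAR promoter reporter and SF1 expression vector; 0% = vehicle on cells with receptor and 100% = vehicle on cells lacking receptor.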 The note with it: cell-based SF1 luciferase reporter, at 3.6 µM, hits give high values.
Test [4] in a line: VP16 transactivation reporter inhibitors, counter-screen for LRH-1 inverse agonist project, cell-based, luminescence, high throughput (AID 651615; in the data active = inhibition above about 33%). The note with it: Gal4-VP16 luciferase reporter cells, at 3.6 µM, hits give high values.

Sequence of Steroidogenic factor 1 (Homo sapiens) (Q13285 whole entry, looked up, the tested form may be a part): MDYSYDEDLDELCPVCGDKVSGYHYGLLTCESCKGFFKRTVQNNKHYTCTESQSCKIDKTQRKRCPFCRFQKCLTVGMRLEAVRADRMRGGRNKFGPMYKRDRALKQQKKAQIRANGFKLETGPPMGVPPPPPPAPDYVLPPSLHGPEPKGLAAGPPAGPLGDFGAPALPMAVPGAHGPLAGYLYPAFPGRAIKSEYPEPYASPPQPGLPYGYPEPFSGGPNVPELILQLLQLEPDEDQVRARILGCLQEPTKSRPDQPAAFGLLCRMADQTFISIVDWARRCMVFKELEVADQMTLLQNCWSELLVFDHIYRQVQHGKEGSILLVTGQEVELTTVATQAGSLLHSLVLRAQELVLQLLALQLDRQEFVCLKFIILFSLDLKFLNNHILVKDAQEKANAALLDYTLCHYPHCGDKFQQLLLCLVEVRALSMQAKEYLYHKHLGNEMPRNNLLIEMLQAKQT
Sequence of Nuclear receptor subfamily 5 group A member 2 (Homo sapiens) (O00482 whole entry, looked up): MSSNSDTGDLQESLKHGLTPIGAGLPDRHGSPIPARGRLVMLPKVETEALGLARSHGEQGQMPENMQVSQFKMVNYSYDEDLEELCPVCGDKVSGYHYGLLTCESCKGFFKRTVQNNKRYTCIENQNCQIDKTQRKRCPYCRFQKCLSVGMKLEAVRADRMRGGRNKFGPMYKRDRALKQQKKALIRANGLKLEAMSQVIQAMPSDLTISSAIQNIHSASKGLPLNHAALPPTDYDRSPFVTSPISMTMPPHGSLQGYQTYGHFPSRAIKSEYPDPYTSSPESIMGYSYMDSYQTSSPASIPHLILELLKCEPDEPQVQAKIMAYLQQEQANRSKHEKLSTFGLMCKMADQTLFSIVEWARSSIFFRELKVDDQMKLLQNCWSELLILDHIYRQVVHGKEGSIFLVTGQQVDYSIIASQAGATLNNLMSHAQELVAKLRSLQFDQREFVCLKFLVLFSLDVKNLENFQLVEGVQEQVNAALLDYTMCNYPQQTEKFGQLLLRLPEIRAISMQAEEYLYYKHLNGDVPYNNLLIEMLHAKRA

Turning to `CCCc1nc(SCC(=O)c2ccc(F)cc2)c2ccccc2n1`, the inhibition is 5.26% in test [1], 46.9% (active) in test [2], 55.7% (active) in test [3] and -0.25% in test [4].
On the same counts, the results for `Cc1ccc(NC(=O)CSc2nnc([C@@H]3CCCN3C(=O)OC(C)(C)C)o2)c(C)c1` are 13.8%, 58% (active), 54.5% (active) and -1.31%.
For the molecule `Cc1c(NC(=O)c2ccc([N+](=O)[O-])o2)cccc1-c1nc2ncccc2o1`, the inhibition is 13.3% in test [1], 66.2% (active) in test [2], 58.7% (active) in test [3] and -13.2% in test [4].
In the case of `CCOc1ccc(CCNC(=O)COC(=O)c2ccc(F)c(S(=O)(=O)N3CCOCC3)c2)cc1OCC`, the inhibition in test [1] is 10.3%; in test [2], 61.8% (active); in test [3], 61.6% (active); in test [4] it was -3.82%.
Take `C#CCN(C[C@@H]1[C@@H](OC(=O)NCC2CCCCC2)[C@@H](OC(=O)NCC2CCCCC2)Cn2c(=O)ccc(=O)n21)S(=O)(=O)c1ccc(C)cc1`: the inhibition is 38.3% (active) in test [1], 62.4% (active) in test [2], 74.5% (active) in test [3] and 70.8% (active) in test [4].
On the same counts, the results for `CCCc1cc(=O)oc2c(C)c(OCC(=O)NCCCn3ccnc3)ccc12` are -1.87%, 47.8% (active), 35.9% and -19.5%.
For `Oc1cccc(Nc2nc(N3CCOCC3)nc(N3CCOCC3)n2)c1`, the inhibition in test [1] is 24.7%; in test [2], 45% (active); in test [3], 21.6%; in test [4], 21%.
The like results for `CCOc1cc(/C=C2\C(=N)N3N=C(C)SC3=NC2=O)ccc1OCCOc1cccc(OC)c1` were, in that order, 10%, 39.7%, 40.2% and 6.87%.
On to `O=C(CN1CCN(S(=O)(=O)c2cc(Cl)ccc2Cl)CC1)Nc1ccc2c(c1)OCCO2`, for which the inhibition in test [1] is 19%; in test [2], 59.6% (active); in test [3], 59.1% (active); in test [4], -3.13%.
On the same counts, the results for `Cc1ccc(NC(=O)Cc2nnc(SCC(=O)Nc3ccc(N4CCOCC4)cc3)n2C)cc1` are 6.95%, 59.7% (active), 51.9% (active) and 12%.
Consider `COc1ccc(-c2c(C)nn3c(NC4CCCC4)cc(C)nc23)cc1OC`, for which the inhibition in test [1] was 25.9%; in test [2], 62.9% (active); in test [3] it was 54.8% (active); in test [4], -3.44%.
The like results for `Cc1cccc(NC(=O)COC(=O)c2cccs2)c1C` were, in that order, 0.76%, 52.7% (active), 56.8% (active) and 9.54%.
On the same counts, the results for `NC(=S)N/N=C/c1ccc(C(F)(F)F)cc1` are -1.87%, 48.1% (active), 44.6% (active) and 9.68%.
The like results for `CC(O)(c1cccc(F)c1)c1nc(-c2ccc(S(C)(=O)=O)cc2)cs1` (configuration not stated) were, in that order, 2.43%, 48.7% (active), 44.9% (active) and -6.85%.
Turning to `c1ccc(Oc2nc(-c3cccnc3)nc3ccccc23)cc1`, the inhibition was 10.6% in test [1], 57.3% (active) in test [2], 53.3% (active) in test [3] and 1.32% in test [4].
The like results for `COc1cc(C(=O)Nc2ccccc2C(=O)Nc2ccccn2)cc(OC)c1OC` were, in that order, 61.2% (active), 45.9% (active), 62.1% (active) and -2.31%.
On to `Cc1ccc(NC(=O)CN2CCC(NC(=O)C3CCCCC3)CC2)c(Br)c1`, for which the inhibition in test [1] is 11.8%; in test [2], 34%; in test [3], 44.9% (active); in test [4], 7.56%.
`O=C(Nc1ccc2oc(-c3ccccc3F)nc2c1)c1ccc([N+](=O)[O-])o1`: the inhibition in test [1] was -5.27%; in test [2], 46% (active); in test [3] it was 56% (active); in test [4] it was -24.7%.
On the same counts, the results for `c1ccc(-c2nc(N3CCCCCC3)c3ccccc3n2)nc1` are 24.7%, 63.5% (active), 74.8% (active) and 39.3% (active).
The like results for `COc1cc2c(cc1OC)C(C1C(=O)CC(C)CC1=O)N(C(=O)CCl)CC2` (configuration not stated) were, in that order, 19.1%, 54.1% (active), 58.5% (active) and -19.1%.
The like results for `CCN(CC)S(=O)(=O)c1ccc(NC(=O)c2ccc(CN3CCOCC3)cc2)cc1` were, in that order, 23.9%, 57.5% (active), 57.4% (active) and 54.4% (active).
With `CCOc1ccc(S(=O)(=O)Nc2cc(OC)ccc2OC)cc1`, the inhibition in test [1] is 35.8% (active); in test [2], 54.4% (active); in test [3], 49.1% (active); in test [4], 22.6%.
On the same counts, the results for `O=C(c1ccoc1)N1CCN(c2cc(-c3ccco3)nc3cc(-c4ccccc4)nn23)CC1` are 46.1% (active), 50.1% (active), 48% (active) and 19.7%.
On the same counts, the results for `CC1CCC2(CC1)NC(=O)N(CC(=O)Nc1ccc3c(c1)OCCCO3)C2=O` (configuration not stated) are 10.5%, 46.8% (active), 44.8% (active) and -7.87%.
As for `O=[N+]([O-])c1cnccc1Nc1cccc(F)c1`, the inhibition in test [1] is 11.5%; in test [2], 62.3% (active); in test [3], 55.1% (active); in test [4] it was 10%.
For the molecule `CCOc1ccc(NC(=O)COC(=O)C2COc3ccccc3O2)cc1` (configuration not stated), the inhibition in test [1] is -6.6%; in test [2] it was 35.4%; in test [3] it was 28.8%; in test [4], 3.94%.
As to `COc1ccc(N2CCN(C(=O)CN3C(=O)NC4(CCCCCC4)C3=O)CC2)cc1`, the inhibition is 7.32% in test [1], 46.6% (active) in test [2], 43.3% (active) in test [3] and -4.03% in test [4].
The like results for `CC(Oc1ccc(S(=O)(=O)N2CCCC2)cc1[N+](=O)[O-])C(=O)NC(C)c1ccccc1` (configuration not stated) were, in that order, 4.94%, 52.3% (active), 50.8% (active) and 1.83%.
Take `O=C(COc1ccc(F)c(Cl)c1)Nc1ccc(N2CCOCC2)cc1`: the inhibition is 3.59% in test [1], 36% in test [2], 39% in test [3] and 3.92% in test [4].
On to `O=C(Cn1ccc(=O)[nH]c1=O)c1ccc([N+](=O)[O-])o1`, for which the inhibition was 13.1% in test [1], 14.3% in test [2], 14.9% in test [3] and -16.8% in test [4].
The like results for `Cc1ccc(Cn2nc(C)c(NC(=O)c3noc4c3CCCCC4)c2C)cc1` were, in that order, 14.1%, 53.6% (active), 50.7% (active) and -1.13%.
The like results for `O=Cc1ccc2c(c1)CCN2Cc1ccccc1` were, in that order, 4.56%, 56.6% (active), 55.7% (active) and -34.1%.
On the same counts, the results for `Cc1ccc(NC(=O)c2ccc([N+](=O)[O-])o2)c(C)c1` are 11.1%, 54.7% (active), 54.6% (active) and -6.21%.
